Bioassay records as filed in PubChem.
This is a sample that favours compounds with a hit; in the whole collection about 0.65% have one here.
ugtP null kill: growth inhibition of ugtP-null S. aureus, primary screen, RN4220 ugtP deletion, OD600. growth inhibition, % (concentration not given with the values). 330,000 tested, 0.54% active. 16 h; in the data active means growth inhibition above about 68%;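 further: plate controls were untreated wells for no effect and antibiotic for full effect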
BJeLR lethal: MLPCN primary cell-based screen for lethality selective to Ras in HRASV12 cells. 300,000 tested, 0.17% active. inhibition, % (no concentration beside the values). BJeLR (HRASV12) viability, CellTiter-Glo ATP luminescence, 48 h; in the data active means inhibition above about 50%
Sa RN4220 lethal: growth inhibition of S. aureus RN4220, primary screen, OD600. 16 h. 330,000 tested, 0.33% active. inhibition, % (test concentration not listed); in the data active means inhibition above about 85%;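 further: plate controls were untreated cells for no effect and reference antibiotic for full effect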
* hit, by the source's call; · = not tested or not shown; ! = not active in a repeat.

SMILES	ugtP null kill	BJeLR lethal	Sa RN4220 lethal
Cc1ccc(C(C)C)c(OCc2ccc(C(=O)N/N=C/c3cccc(O)c3O)cc2)c1	·	74*	·
COc1ccc(Cl)cc1N(CC(=O)NCCSCc1ccccc1)S(C)(=O)=O	9	-1	6
Cc1cccc(CSC(=N)N)c1	5	4	-2
S=C(NN=Cc1ccccc1Cl)Nc1cccc(Cl)c1Cl	99*	·	-8
CCOc1ccc(OCc2ccc(C(=O)N3CCc4ccccc4C3)o2)cc1	26	-7	3
O=C(NCCc1ccccc1)c1ccc2c(=O)[nH]c3c(C(=O)NCC4CCCO4)sc(=S)n3c2c1 (stereo not given)	·	-21	·
COC(=O)C1=C(C)N(CC(C)C)C(=O)C1=Cc1cccs1	-11	·	15
O=C(CSc1nc2ccccc2c(=O)n1-c1ccccc1)c1c[nH]c2ccccc12	·	3	·
CC1=CC(=O)C=C(C)C1=NOS(=O)(=O)c1ccccc1	12	82*	4
Cc1ccc(CNC(=O)C2(c3cccs3)CCOCC2)cc1	5	-5	5
COC(=O)c1ccccc1S(=O)(=O)N1CCC(C(=O)OC(C)C(=O)Nc2ccc(NC(C)=O)cc2)CC1 (stereo not given)	4	-2	2
O=C(N/N=C/c1ccc(-c2cccc(C(F)(F)F)c2)o1)c1ccccc1Br	·	6	·
CCc1ccc(-c2csc(-c3c[nH]c4ccccc34)n2)cc1	85*	16	-2
c1ccc(C2OC3c4cccc5cccc(c45)C3N2c2ccccc2)cc1 (stereo not given)	84*	-4	-6
O=C(NC(=S)Nc1ccccc1N1CCOCC1)c1ccc(Br)cc1	94*	-22	-8
Cc1nn(Cc2ccccc2)c(C)c1C=NNC(=O)c1ccccc1O	3	·	1
CC(=O)c1ccc(N2CCN(C(=O)c3ccc(-c4ccccc4)cc3)CC2)cc1	4	-19	8
O=C(NCc1cccs1)[C@@H]1CSC2c3ccccc3C(=O)N21 (stereo not given in full)	12	1	0
O=C(c1ccc2c3n(nc2c1)-c1ccc(Cl)cc1CO3)N1CCOCC1	-7	11	5
Cc1ccc(C(=O)N/C(=C\c2ccco2)C(=O)NCc2cccnc2)cc1	3	2	0
Cc1cccc(C)c1NS(=O)(=O)c1ccc(-c2cnc(C3CC3)o2)cc1	10	60*	51
CC(C)(C)C(=O)OCc1nc(-c2ccc(Cl)cc2)cs1	92*	-2	1
Cc1ccc(-n2c(Cn3c(C)nc4ccccc43)n[nH]c2=S)cc1	6	13	4
CCOC(=O)c1c(CSC(=N)N)n(-c2ccc(C)cc2)c2cc(Br)c(OC(C)=O)cc12	-25	84*	0
COc1cccc(C=NNc2ncc(C(F)(F)F)cc2Cl)c1O	99*	·	100*
SMILES	ugtP null kill	BJeLR lethal	Sa RN4220 lethal
NC1=NC[C@H](Cc2ccc(O)cc2)N1CCCCC1CCCCC1	100*	18	100*
CCOc1ccccc1NC(=O)Cn1nnc(C(=O)NCc2ccco2)c1N	10	44	12
Cc1cc(C)c2nc(N(CCN(C)C)C(=O)c3ccc4ccccc4c3)sc2c1	-13	-1	-14
CCOc1ccc(Cc2c(Cl)nc(N)nc2Cl)cc1	-2	-10	-2
O=C(/C=C/c1cccnc1)c1ccc([N+](=O)[O-])cc1	-2	-9	0
CCN1/C(=C/C=C/c2oc3ccc(-c4ccccc4)cc3[n+]2CC)Oc2ccc(-c3ccccc3)cc21	100*	80*	97*
COc1cc(/C=C2/SC(=S)N(Cc3ccccc3)C2=O)ccc1O	9	-6	11
O=C(Nc1ccncc1)Nc1cccc(C(F)(F)F)c1	-27	6	-16
O=C(Cn1[nH]c(=O)c2ccccc2c1=O)OCC(=O)c1ccccc1Cl	9	-15	5
OC(CNCC(c1ccc(Cl)cc1Cl)c1c[nH]c2ccccc12)c1ccccc1 (stereo not given)	97*	7	100*
O=C(NCCCNC(=O)c1cnccn1)c1ccc(Cl)c(Cl)c1	0	1	-8
Oc1ccc(Cl)c2cccnc12	98*	·	97*
CCN1CCN(C(=O)C2CCN(c3nnc(C)c4c(C)n(-c5ccc(C)cc5)nc34)CC2)CC1	4	12	0
O=C1/C(=C\c2cccc(O)c2O)SC(=S)N1Cc1ccccc1	·	-10	·
COc1ccccc1C(=O)NCCC(=O)Nc1ccc(S(=O)(=O)Nc2ncccn2)cc1	3	·	4
CCOc1cc(C=NNC(=O)c2cccc([N+](=O)[O-])c2)ccc1OS(=O)(=O)c1ccccc1	99*	·	59
CCc1ccccc1NS(=O)(=O)c1ccc(SC)cc1	89*	4	95*
CCC(=O)n1nc(-c2ccc(Cl)cc2)nc1N	8	3	5
O=C(NN=Cc1cccc(Oc2ccccc2)c1)c1ccccc1Br	99*	·	-3
Oc1ccc(N=Nc2ccccc2C(F)(F)F)c2cccnc12	99*	29	96*
COc1ccccc1CN(C(=O)Cc1cccs1)C(C(=O)NC1CCCC1)c1ccncc1 (stereo not given)	2	20	9
Cc1ccc(NC(=O)Nc2cccc([N+](=O)[O-])c2)cc1F	48	5	55
COc1ccc(C2(C#N)CCC(=O)N2c2ccccc2)cc1 (stereo not given)	9	1	3
CC1C(c2ccccc2)OC(c2ccccc2Br)N1C (stereo not given)	6	·	14
CCOC(=O)C1=C(c2ccccc2)N(C)C(=O)NC1c1ccc(OC(F)F)c(OC)c1 (stereo not given)	6	3	4
O=C(O)CC(Cc1ccc(Cl)cc1)C(=O)Nc1ccc([N+](=O)[O-])cc1 (stereo not given)	11	-4	5
CCOc1ccc(Cc2c(Cl)nc(SC)nc2N(C)C)cc1	93*	15	-7
CN1CCN(S(=O)(=O)c2ccc(NC(=S)NC(=O)c3ccc(Cl)cc3)cc2)CC1	90*	·	4
CCOC(=O)C(O)(NC(=O)c1cccnc1)C(F)(F)F (stereo not given)	58	·	84*
O=C(NCC1CCCO1)c1sc(=S)n2c1[nH]c(=O)c1ccc(C(=O)N3CCCCC3)cc12 (stereo not given)	2	-3	8
